# PubChem BioAssay AID1721 (National Center for Advancing Translational Sciences (NCATS), 2009)
# Among all 290,000 compounds or so, about 1,100 (0.38%) were called active. This is one part of a sample in which actives are shown more often than they occur. A number with no mark means an inactive call. The call rests on the fitted dose curve; in most records, active means well fitted inhibition curve with a large enough effect; inconclusive means small, poorly fitted or top-dose-only effect, or another doubt; inactive means no such curve, though single readings can be large or run the other way.
# Molecular target: Pyruvate kinase (Leishmania mexicana) (UniProt Q27686)
# Sequence (Q27686 whole entry, looked up): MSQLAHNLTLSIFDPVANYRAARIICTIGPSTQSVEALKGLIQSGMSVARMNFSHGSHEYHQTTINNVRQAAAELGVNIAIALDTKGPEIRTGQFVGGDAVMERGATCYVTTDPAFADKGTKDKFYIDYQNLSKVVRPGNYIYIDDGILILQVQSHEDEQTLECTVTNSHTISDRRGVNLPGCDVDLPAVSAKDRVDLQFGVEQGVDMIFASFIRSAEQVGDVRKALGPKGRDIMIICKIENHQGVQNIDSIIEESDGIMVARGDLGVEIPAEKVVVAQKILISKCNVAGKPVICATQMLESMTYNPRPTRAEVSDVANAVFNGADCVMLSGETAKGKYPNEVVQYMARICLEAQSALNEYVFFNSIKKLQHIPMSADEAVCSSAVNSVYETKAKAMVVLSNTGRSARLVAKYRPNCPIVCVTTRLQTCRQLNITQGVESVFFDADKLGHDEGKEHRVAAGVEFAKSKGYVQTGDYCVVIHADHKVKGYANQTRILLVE
# Experiment: qHTS Assay for Inhibitors of Leishmania Mexicana Pyruvate Kinase (LmPK)
# Settings: purified LmPK, Kinase-Glo ATP luminescence, 1 h; series mostly up to 57.5 µM; activity change, negative = inhibition: at the top concentration
# Excerpt: NIH Chemical Genomics Center [NCGC] Malcolm Walkinshaw, Hugh Morgan, Linda Gilmore University of Edinburgh, UK MLPCN Grant: 1 R03 MH085697-01 NCGC Assay Overview: Pyruvate kinase (L. Mexicana) (LmPK) enzyme was supplied as a highly purified (>95% pure) sulphate-free preparation from University of Edinburgh, UK and assayed for its ability to generate ATP from ADP using phosphoenolpyruvate (PEP) as a substrate. ATP generation was detected in a coupled reaction by luciferase-mediated luminescence, an ATP-dependent process. […] The enzyme was assayed at an intermediate level of activity to screen for both inhibitors and activators.
# NCGC Assay Protocol Summary: Three uL of enzyme mix (kept on ice) in assay buffer (50 mM Imidazole pH7.2, 50 mM KCl, 7 mM MgCl2, 0.01% Tween 20, 0.05% BSA) containing PEP (0.5 mM final concentration) and LmPK (0.1 nM final concentration) was dispensed into white solid bottom 1,536 well microtiter plates. 23 nL of compound were delivered by a pin tool and 1 uL of ADP mix in assay buffer (r.t; 0.1 mM final ADP concentration) was added. Plates were incubated at room temperature for 1 hour. Two uL of detection mix (Kinase-Glo, Promega; at 4 degree Celsius protected from light) was added and luminescence read by a ViewLux (Perkin Elmer) at 1 second exposure/plate. Data were normalized to the uninhibited and AC100 inhibition (no enzyme). To monitor activation, the first column contained a five-fold concentration of LmPK (0.5 nM).
# On the % scale 0 is the no-effect control and ±100 the full control effect; potency means the concentration at half of the fitted maximal effect.
SMILES,"activity change, negative = inhibition",Potency
CC(C)(C)c1ccc(Cn2nnc3c(=O)[nH]c(C4CCCN(C(=O)c5ccco5)C4)nc32)cc1 (stereo unspecified),4.01%,
CCOc1cccc(/C=C/c2ccc3ccccc3n2)c1OC(C)=O,-23%,
Cc1ccccc1Cn1c(=O)[nH]c2ccccc21,1.18%,
CC(C)OC(=O)c1ccc(COc2ccc3ccc(=O)oc3c2)o1,0.39%,
COc1ccc(S(=O)(=O)NCCCCOc2ccc(Cl)cc2)cc1,-1.76%,
O=C(CCc1ccccc1)Nc1ncc([N+](=O)[O-])s1,0.572%,
Cn1cc([N+](=O)[O-])c(C(=O)Nc2ccc3c(c2)OCCO3)n1,,14.1 µM (active)
COc1cc(OC)cc(C(=O)OCC(=O)Nc2ccc(F)cc2F)c1,3.32%,
O=c1c2ccccc2nc(-c2ccco2)n1-c1ccc(Br)cn1,-1.19%,
O=C(CN(CC1CCCO1)C(=O)CNS(=O)(=O)c1ccc(Cl)cc1)NCc1ccccc1 (stereo unspecified),-1.92%,
O=C(Nc1nnc(C2CC2)s1)c1cc(Cl)sc1Cl,-4.39%,
CCn1cc(C(=O)N[C@@H](C)C(=O)NCCO)c(=O)c2cc3c(cc21)OCO3,-2.59%,
COc1ccc(-n2ncc3c2CC(C)(C)CC3NC(=O)CCc2c(C)noc2C)cc1 (stereo unspecified),-2.13%,
COc1ccccc1CC(=O)Nc1ccc(F)cc1F,-4.93%,
COc1ccc(OC)c(-n2c(=S)[nH]c3cc(C(=O)N4CCCCC4)ccc3c2=O)c1,-8.77%,
CCOc1ccccc1NS(=O)(=O)c1cc2c3c(c1)C(C)C(=O)N3CCC2 (stereo unspecified),6.52%,
C[C@@H](NC(=O)OC(C)(C)C)c1nnc(S(=O)(=O)Cc2ccccc2)o1,1.2%,
CCOc1ccc(C2NC(=S)NC3=C2CCc2ccccc23)cc1 (stereo unspecified),-18.4%,
O=C(CN1CCCCCC1)Nc1c(Cl)cc(Cl)cc1Cl,-2.33%,

SMILES,"activity change, negative = inhibition",Potency
COC(=O)c1c(NC(=O)COC(=O)[C@@H](NS(=O)(=O)c2ccccc2)C(C)C)sc2c1CCC2,2.43%,
CCCCc1nc2cc(C(=O)N3CCCCC3CCO)ccc2o1 (stereo unspecified),-5.27%,
Cc1ccc(-c2nc3ccccc3[nH]2)cc1N,,15.8 µM (active)
COc1ccc(OCC(=O)Nc2ccc(NC(=O)c3ccco3)c(C)c2)cc1,3.97%,
Cc1nc2ccc(C(=O)N/N=C/c3ccc(O)cc3)cc2[nH]1,0.498%,
COc1ccccc1C(=O)Nc1ccc(NC(=O)c2ccco2)c(C)c1,,15.8 µM (active)
COc1ccccc1-n1c(-c2cc(-c3ccco3)[nH]n2)n[nH]c1=S,,3.55 µM (active)
S=c1[nH]nc(-c2cc(-c3ccsc3)n[nH]2)n1-c1ccccc1,,10 µM (active)
CC1CCC(NC(=O)CN(C)S(=O)(=O)c2ccc3c(c2)c(=O)n(C)c(=O)n3C)CC1 (stereo unspecified),-2.21%,
Cc1cccc(/C(N)=N/OC(=O)c2ccccc2Cl)c1,,11.2 µM (active)
COC(=O)c1ccc2c(C(C)(C)O)c(C(C)(C)O)[nH]c2c1,-3.67%,
COc1cc(SC)ccc1C(=O)NCCOc1ccccc1Cl,0.758%,
Cc1cnc(NC(=O)CSc2c(Cl)cccc2Cl)s1,0.4%,
COc1cccc(C(=O)c2cc3ccc(O)cc3oc2=O)c1,,14.1 µM (active)
COc1ccc(C(=O)/C=C/Nc2ccccn2)cc1,,12.6 µM (active)
COc1cc(SC)ccc1C(=O)Nc1cc(C)ccn1,-8.85%,
COc1ccc2cc(S(=O)(=O)Nc3ccccn3)ccc2c1,4.52%,
Cc1cc(C)c(OCC(=O)N(Cc2cccs2)C2CCS(=O)(=O)C2)c(C)c1 (stereo unspecified),0.0184%,
CCn1c(CNS(=O)(=O)c2ccc(Cl)cc2)n[nH]c1=S,4.89%,

SMILES,"activity change, negative = inhibition",Potency
CCOC(=O)C1CCN(C(=O)C2CCCN(S(=O)(=O)c3ccc(OC)c(Cl)c3)C2)CC1 (stereo unspecified),-1.27%,
Cc1cc(S(=O)(=O)N2CCOCC2)ccc1OCC(=O)Nc1cccc(C(F)(F)F)c1,5.38%,
COc1ccc(-c2n[nH]c(C)c2-c2ccc(OC)c(OC)c2)c(O)c1,2.24%,
COc1cc(C(C)=O)ccc1OC(=O)CN1C(=O)c2ccccc2C1=O,3.8%,
COc1ccc(C(=O)C[n+]2ccc(N)c(C)c2C)cc1,,7.94 µM (active)
CC(=O)Oc1ccccc1C(=O)Nc1ncc([N+](=O)[O-])s1,,12.6 µM (active)
COc1ccc(NC(=O)C(CC(C)C)NC(=O)C2CCC(C)CC2)cc1 (stereo unspecified),-0.13%,
NNC(=O)CNC(c1ccccc1)c1cc(Cl)ccc1NC(=O)c1ccccc1 (stereo unspecified),-0.937%,
Cc1cc(NC(=O)c2ccc(F)cc2)ccc1NC(=O)c1ccco1,-5.75%,
O=C(Nc1nnc(C2=COCCO2)o1)c1ccc([N+](=O)[O-])s1,-1.89%,
CCOc1ccc(N/C=C/C(=O)c2ccccc2)cc1,-1.4%,
COc1cccc(CNC(=O)C2CCCN(S(=O)(=O)N3CC(C)CC(C)C3)C2)c1 (stereo unspecified),2.71%,
CCC1CCCCN1CCCNC(=O)c1cc2c(Cl)nc3ccccc3c2s1 (stereo unspecified),-3.62%,
O=C(NC(=S)NC1CCS(=O)(=O)C1)c1cccc([N+](=O)[O-])c1 (stereo unspecified),-7.45%,
CC(C)(C)C1C/C(=C/c2ccco2)C(=O)/C(=C/c2ccco2)C1 (stereo unspecified),2.93%,
Cc1cc(-c2n[nH]c(=S)n2/N=C/c2ccco2)n[nH]1,6.46%,
COc1ccc(OCc2n[nH]c(=S)n2N)cc1,1.04%,
O=C1Nc2ccc(Br)cc2/C1=N/N=C/C1=C(N2CCOCC2)C(=C\c2ccccc2)/CC1,,14.1 µM (active)
